Source: PubChem BioAssay (National Center for Advancing Translational Sciences (NCATS))
Only some compounds are listed: those with a hit (about 19% of all), similar ones and a draw of the others.
TDP1 inh – TDP1 (human) enzyme inhibition; 350,000 tested, 0.28% active; recombinant TDP1, AlphaScreen DNA substrate cleavage; Potency, µM (titrated, usually from 130 µM), inactives show at the top dose activity change, negative = inhibition, usual class: inhibitors; Q9NUW8; AID 485290; further: potency means the concentration at half of the fitted maximal effect; on the % scale 0 is the no-effect control and ±100 the full control effect; nearly all actives have a fitted effect of over 40% in size
Target sequence (Q9NUW8 whole entry, looked up): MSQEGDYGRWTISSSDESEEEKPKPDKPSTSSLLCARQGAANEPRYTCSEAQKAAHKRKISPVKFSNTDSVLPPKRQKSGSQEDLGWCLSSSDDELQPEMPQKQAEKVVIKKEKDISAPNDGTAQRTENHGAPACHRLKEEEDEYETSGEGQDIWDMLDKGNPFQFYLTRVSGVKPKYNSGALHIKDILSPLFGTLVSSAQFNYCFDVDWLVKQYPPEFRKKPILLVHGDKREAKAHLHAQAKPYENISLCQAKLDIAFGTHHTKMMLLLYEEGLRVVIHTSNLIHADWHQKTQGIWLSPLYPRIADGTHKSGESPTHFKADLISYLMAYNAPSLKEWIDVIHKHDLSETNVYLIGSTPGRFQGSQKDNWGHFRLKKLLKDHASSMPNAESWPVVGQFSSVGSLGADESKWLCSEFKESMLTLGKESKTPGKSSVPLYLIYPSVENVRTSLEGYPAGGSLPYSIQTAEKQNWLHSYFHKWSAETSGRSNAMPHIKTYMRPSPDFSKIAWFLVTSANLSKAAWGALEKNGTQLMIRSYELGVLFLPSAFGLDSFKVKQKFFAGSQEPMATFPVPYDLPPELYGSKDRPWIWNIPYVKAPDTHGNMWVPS
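Enzyme-compound mixtures sat 15 min at room temperature, followed by a 5 min reaction with 15 nM final substrate and 10 min with AlphaScreen beads. Recombinant human Tdp1 was used at 1 nM final.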
TGFb SMAD3 inh – TGF-b pathway inhibition | 410,000 tested, 1.2% active | Potency, µM (doses to about 46.1 µM), for inactives: at the top dose activity, negative = inhibition, actives largely listed as inhibitors | AID 588855 | HepG2 CAGA-GFP TGF-b/SMAD3 reporter, GFP fluorescence, 18 h; TGF-beta stimulated, 500 pg/mL final; further: potency means the concentration at half of the fitted maximal effect; on the % scale 0 is the no-effect control and ±100 the full control effect; nearly all actives have a fitted effect of over 65% in size
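Read-out: total well GFP (ex488/em500-530) summed from mean per-cell fluorescence. Cells: HEPG2 CAGA-GFP, 1% FBS DMEM, 18 h at 37 degrees C with 500 pg/mL final TGF-beta. Unstimulated wells served as the full-inhibition control; stimulated DMSO wells = 0%.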
DT40 TDP1 no CPT – qHTS for Inhibitors of human tyrosyl-DNA phosphodiesterase 1 (TDP1): qHTS in cells in absence of CPT; DT40 Tdp1-/- hTDP1 cells, no CPT, ATP luminescence, 48 h; Potency, µM (titrated, usually from 46.2 µM), inactives show top-dose activity change, negative = growth inhibition, actives largely listed as inhibitors; 420,000 tested, 15% active; AID 686978, 2013; further: potency means the concentration at half of the fitted maximal effect; on the % scale 0 is the no-effect control and ±100 the full control effect; nearly all actives have a fitted effect of over 55% in size
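Chicken DT40 Tdp1-/- cells complemented with human TDP1, screened without camptothecin (DMSO vehicle only), 400 cells/well. Compounds pin-transferred, cells incubated at 37 °C for at least 48 hr. Growth read as ATP-dependent luminescence (CellTiter-Glo, 30 min at RT).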
TDP1 cell CPT – DT40-hTDP1 cell growth loss with CPT; chicken DT40 Tdp1-/-;hTDP1 cells + 20 nM CPT, ATP luminescence, 48 h; Potency, µM (highest dose often 46.2 µM), for the others: at the highest dose activity change, negative = growth inhibition, most hits filed as inhibitors; 420,000 tested, 12% active; AID 686979; further: potency means the concentration at half of the fitted maximal effect; on the % scale 0 is the no-effect control and ±100 the full control effect; nearly all actives have a fitted effect of over 55% in size
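Chicken DT40 Tdp1-/- cells complemented with human TDP1, 400 cells/well, exposed to compounds plus 20 nM camptothecin for at least 48 h at 37 C; viability read as ATP content by CellTiter-Glo luminescence.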
HepG2 viability – counter-screen for TGF-b inhibitors: cytotoxicity in HepG2 cells. HepG2 CAGA-GFP viability, ATP luminescence, 18 h. Potency, µM (titrated, usually from 46.1 µM), inactives show top-dose activity change, negative = cytotoxicity, most hits filed as cytotoxic. 410,000 tested, 0.76% active. AID 588856; further: potency means the concentration at half of the fitted maximal effect
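CellTiter-Glo luminescence gave cytotoxicity after 18 hours at 37 degrees C. The cells were HepG2 CAGA-GFP in 1% FBS DMEM, stimulated with 500 pg/mL TGF-beta after compound addition. %Activity was normalised to no-cell wells (complete cell-killing) and DMSO (no toxicity), and curves were fitted and classified.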
IL-1B inflam inh – inflammasome signaling inhibition, IL-1 beta readout. THP-1 LPS/ATP IL-1B secretion, AlphaLISA, 16 h; stronger effect = lower value. activity change, % at 57.5 µM. 360,000 tested, 4.7% active; in the data active means activity change below about -50%; inconclusive means mostly about -30% to -49%; further: on the % scale 0 is the no-effect control and ±100 the full control effect
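THP-1 cells pretreated 1 hr with compounds (up to 57.5 uM final), then stimulated with LPS (250 ng/mL final) plus ATP (1.25 mM final); secreted IL-1B measured by AlphaLISA after 16 hr, decreased signal indicating inhibition.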
* = called active by the depositor; [ ] = remark or other dose. Unless noted, the call rests on the fitted dose curve; in most records, active means well fitted curve in the direction sought with a large enough effect; inconclusive means small, poorly fitted or top-dose-only effect, or another doubt; inactive means no such curve, though single readings can be large; an effect the other way counts as inactive or inconclusive.

Cc1ccc(S(=O)(=O)C(CNC(=O)c2ccc(F)c(F)c2)c2ccco2)cc1 (configuration not stated) was read as TDP1 inh 2.6%, TGFb SMAD3 inh -14.9%, DT40 TDP1 no CPT inconclusive, TDP1 cell CPT 16.4µM* and HepG2 viability -3.8%.
Screening Cc1ccc(C(=O)O)cc1-n1c(C)cc(C=O)c1C returned TDP1 inh 17.8µM*, TGFb SMAD3 inh -11.9%, DT40 TDP1 no CPT 0.0%, TDP1 cell CPT -2.5%, HepG2 viability -15.3% and IL-1B inflam inh -15.9.
`CC(=O)Nc1nnc(CSCc2ccccc2F)s1` gave TDP1 inh 2.6%, TGFb SMAD3 inh 1.3%, DT40 TDP1 no CPT -26.4%, TDP1 cell CPT -22.2%, HepG2 viability 7.94µM* and IL-1B inflam inh 13.1.
Nc1ccc(-c2cc(-c3ccc(N)cc3)nc(-c3ccccc3)n2)cc1 was read as TDP1 inh 5.1%, TGFb SMAD3 inh -4.9%, DT40 TDP1 no CPT -12.0%, TDP1 cell CPT -9.0%, HepG2 viability -11.3% and IL-1B inflam inh -5.6.
For Nc1nc(CN2CCC(Cc3ccccc3)CC2)nc(Nc2ccccc2)n1 the results were TDP1 inh 5.9%, TGFb SMAD3 inh 0.0%, DT40 TDP1 no CPT 23.1µM*, TDP1 cell CPT 18.4µM*, HepG2 viability -81.6% and IL-1B inflam inh inconclusive.
`Cc1ccc([N+](=O)[O-])cc1S(=O)(=O)N1CCn2cccc2C1c1ccc(F)c(F)c1` (configuration not stated) gave TDP1 inh 5.2%, TGFb SMAD3 inh inconclusive, DT40 TDP1 no CPT inconclusive, TDP1 cell CPT inconclusive and HepG2 viability -5.5%.
For Cc1cccc(C(=O)NCC(=O)OCc2cc(=O)n3nc(CC(C)C)sc3n2)c1 the results were TDP1 inh 3.2%, TGFb SMAD3 inh inconclusive, DT40 TDP1 no CPT -13.5%, TDP1 cell CPT -14.6% and HepG2 viability -19.4%.
For OCCNc1nc(NCCC2=CCCCC2)nc(N2CCOCC2)n1 the results were TDP1 inh 1.9%, TGFb SMAD3 inh -1.1%, DT40 TDP1 no CPT 20.6µM*, TDP1 cell CPT 20.6µM*, HepG2 viability -15.5% and IL-1B inflam inh -4.5.
Screening COc1ccc(-c2nc3n(n2)C(c2ccc(OC)cc2)C(C(=O)Nc2cccnc2)=C(C)N3)cc1 (configuration not stated) returned TGFb SMAD3 inh 0.1%, DT40 TDP1 no CPT -15.3%, TDP1 cell CPT -11.0% and HepG2 viability 1.5%.
Screening COc1ccc(CCC(C)N2CCC(Oc3ccc(C(=O)N4CCCC4)cc3)CC2)cc1 (configuration not stated) returned TDP1 inh 4.9%, TGFb SMAD3 inh inconclusive, DT40 TDP1 no CPT inconclusive, TDP1 cell CPT 25.9µM*, HepG2 viability 62.0% and IL-1B inflam inh -16.3.
Screening O=C(CSc1nc(-c2ccccc2)c(-c2ccccc2)[nH]1)NCCN1C(=O)CSC1=O returned TDP1 inh 9.4%, TGFb SMAD3 inh inconclusive, DT40 TDP1 no CPT 14.6µM*, TDP1 cell CPT 13µM*, HepG2 viability -1.8% and IL-1B inflam inh 4.0.
COc1ccc(S(=O)(=O)N2CCN(c3ccccn3)CC2)c(OC)c1 was read as TDP1 inh 4.1%, TGFb SMAD3 inh 0.0%, DT40 TDP1 no CPT inconclusive, TDP1 cell CPT -20.1%, HepG2 viability -1.8% and IL-1B inflam inh 21.3.
`CCOc1ccc(CCNC(=O)c2c(C)oc3ncn(CC(C)C)c(=O)c23)cc1` gave TDP1 inh 5.3%, TGFb SMAD3 inh -6.3%, DT40 TDP1 no CPT inconclusive, TDP1 cell CPT inconclusive and HepG2 viability -20.1%.
Cc1[nH]ccc(=O)c1OCc1c(Cl)cccc1Cl was read as TDP1 inh 2.8%, TGFb SMAD3 inh inconclusive, DT40 TDP1 no CPT -6.0%, TDP1 cell CPT -22.0%, HepG2 viability 4.0% and IL-1B inflam inh 22.0.
`OC[C@@H](O)C(O)[C@H](O)[C@@H](O)CO` (some centres not stated) gave TDP1 inh 6.2%.
For C[C@H](NC(N)=O)C(=O)Nc1ccc(N2CCOCC2)c(S(=O)(=O)Nc2ccc(Cl)cc2)c1 the results were TDP1 inh 2.8%, TGFb SMAD3 inh 0.7%, DT40 TDP1 no CPT inconclusive, TDP1 cell CPT 20.6µM*, HepG2 viability 3.0% and IL-1B inflam inh -0.6.
For CCOc1ccc(NC(=O)CSc2ccc3nnc(-c4cccnc4)n3n2)cc1 the results were TDP1 inh 7.1%, TGFb SMAD3 inh -2.1%, DT40 TDP1 no CPT inconclusive, TDP1 cell CPT -11.8%, HepG2 viability 8.3% and IL-1B inflam inh -5.2.
`O=C(Nc1cccnc1Cl)c1ccc(Cl)cc1` gave TDP1 inh 3.3%, TGFb SMAD3 inh 0.5%, DT40 TDP1 no CPT 1.0%, TDP1 cell CPT 16.6%, HepG2 viability 0.4% and IL-1B inflam inh -10.0.
`C=C(C)Cn1c(-c2ccc(OC)cc2)nc2ccccc21` gave TDP1 inh 2.1%, TGFb SMAD3 inh 0.8%, DT40 TDP1 no CPT 14.6µM*, TDP1 cell CPT 13µM*, HepG2 viability -17.7% and IL-1B inflam inh -0.8.
`CCOC(=O)[C@]12CCC=C1N(Cc1cccc3ccccc13)C(=O)[C@H](CC(=O)NCc1ccc(C)o1)C2` gave DT40 TDP1 no CPT 23.1µM*, TDP1 cell CPT 16.4µM* and IL-1B inflam inh 0.0.
For OC(CN1CCN(c2ccccc2)CC1)Cn1c2ccccc2c2ccccc21 (configuration not stated) the results were TDP1 inh 0.0%, TGFb SMAD3 inh -20.6%, DT40 TDP1 no CPT 13µM*, TDP1 cell CPT 18.4µM*, HepG2 viability -38.2% and IL-1B inflam inh -6.2.
`COc1ccc(C2=C(Nc3ccc(C)cc3C)c3ccccc3C2=O)cc1` gave TDP1 inh 6.4%[12.3 µM], TGFb SMAD3 inh -3.7%, DT40 TDP1 no CPT inconclusive, TDP1 cell CPT 13µM* and HepG2 viability -32.3%.
